Test results reported in PubChem BioAssay (NCATS).
Inconclusive results are not listed. Active and inactive are the calls of the source. Unless noted, the call rests on the fitted dose curve; in most records, active means well fitted curve in the direction sought with a large enough effect; inconclusive means small, poorly fitted or top-dose-only effect, or another doubt; inactive means no such curve, though single readings can be large; an effect the other way counts as inactive or inconclusive.

What was measured:
[1] = MultiTox-Fluor Cytotoxicity Assay - LYMP1-001 - Live Cells (AID 947)
[2] = Cell Viability - LYMP1-002 - Assay at 16 hr (AID 948)
Outline: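 Acute cytotoxicity is scored as a concentration-dependent fall in intracellular ATP in a human lymphoblastoid line (LYMP1-002) after 16 hr compound exposure at 37 C, measured by luciferase luminescence.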

[3] = MultiTox-Fluor Cytotoxicity Assay - LYMP1-002 - Live Cells (AID 955)
Outline: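 LYMP1-002 lymphoblastoid cells; 2500 cells/well; 16 hr compound exposure, 37 C; MultiTox-Fluor reagent 60 min RT; live-cell fluorescence Ex/Em=405/510; qHTS concentration-response, Hill-equation AC50; tetraoctylammonium bromide positive control.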

[4] = MultiTox-Fluor Cytotoxicity Assay - LYMP1-002 - Dead Cells (AID 960);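 further: cells exposed to compound for 16 h at 37 °C; nearly all actives have a fitted effect of over 60% in size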
Outline: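 Readout: fluorescence at 485/520 from cell-impermeant bis-AAF-R110 cleaved by proteases leaking from damaged cells. LYMP1-002 lymphoblastoid line, 16 hr compound treatment at 37 C, concentration-response in qHTS format; Hill-equation AC50 values.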

[5] = MultiTox-Fluor Cytotoxicity Assay - LYMP1-003 - Dead Cells (AID 961);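 further: cells exposed to compound for 16 h at 37 °C; nearly all actives have a fitted effect of over 70% in size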
From the text: NIH Chemical Genomics Center [NCGC]
NIH Molecular Libraries Screening Centers Network [MLSCN]
National Institutes of Environmental Health Sciences [NIEHS]
National Toxicology Program [NTP]
We have developed a 1536-well cell-based assay for quantitative high throughput screening (qHTS) against a number of cell lines to determine in vitro cytotoxicity of small molecules. This particular assay uses a human lymphoblastoid cell line (LYMP1-003) purchased from Coriell Institute.
NCGC Assay Protocol Summary:
The MultiTox-Fluor Cytotoxicity Assay (Promega) is a homogeneous method to simultaneously measure the relative number of live and dead cells in culture by detecting changes in cell membrane integrity. There are two fluorogenic peptide substrates in the assay reagent. Viable cells are determined when the cell-permeant substrate (GF-AFC) enters the cell and is cleaved by protease from live cells resulting in liberated fluorophore. This live-cell protease activity restricted to viable cells is proportional to cell number. The dead cells are determined by using fluorogenic cell-impermeant peptide substrate (bis-AAF-R110) which cleaved by dead cell proteases leaking from damaged cell membrane.
Using the MultiTox-Fluor Cytotoxicity Assay, the relative number of dead cells was measured in the lymphoblastoid cell line with complete culture medium following compound treatment for 16 hours. The assay was performed in opaque black Kalypsys 1536-well plates. In the screen, tetraoctylammonium bromide was used as positive control. Library compounds were measured for their ability to cause acute toxicity in the cell line, as reflected by an increase in dead cell protease activity, in a concentration-dependent manner. Data were normalized to the controls for basal activity (DMSO only) and 100% stimulation (15 uM tetraoctylammonium bromide). AC50 values were determined from concentration-response data modeled with the standard Hill equation.
qHTS protocol for MultiTox-Fluor Cytotoxicity assay
[Step] [Parameter] [Value] [Description]
1. Reagent; 5 uL; 2500 lymphoblastoid cells/well
2. Time; 5 hr; 37 C incubation
4. Controls; 23 nL; Tetraoctylammonium bromide 6.4pM to 92 uM
5. Time; 16 hr; 37 C incubation
6. Reagent; 5 uL; MuliTox-Fluor Assay reagent
7. Time; 60 min; Room Temperature
8. Detection; dead-cell fluorescence (Ex/Em=485/520); EnVision plate reader
Keywords: cytotoxicity, lymphoblastoid cell line, fluorescence, NTPHTS, NTPHTS_NCGC, NIEHS, EPA, DSSTox, MLSMR, MLSCN, NIH Roadmap, qHTS, NCGC

[6] = MultiTox-Fluor Cytotoxicity Assay - LYMP1-003 - Live Cells (AID 962);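 further: cells exposed to compound for 16 hours at 37 °C; cytotoxic hits lower the live-cell protease signal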
Outline: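 Readout: live-cell fluorescence (Ex/Em=405/510) from GF-AFC cleavage after 60 min MultiTox-Fluor reagent at room temperature. Lymphoblastoid LYMP1-003 cells, 16 hr compound treatment, 37 C. Concentration-response fitted to standard Hill equation for AC50.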

[7] = Cell Viability - LYMP1-003 - Assay at 24 hr (AID 963)
Outline: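 CellTiter-Glo luminescence (intracellular ATP) read after 24 hr, 37 C compound exposure of 2500 LYMP1-003 human lymphoblastoid cells/well in complete medium; qHTS concentration series; AC50 via standard Hill equation.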

[8] = Cell Viability - LYMP1-003 - Assay at 40 hr (AID 964); further: series mostly up to about 92 µM; nearly all actives have a fitted effect of over 60% in size
Outline: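 LYMP1-003 lymphoblastoid cells, 2500/well; 5 hr preincubation, 40 hr compound exposure, 37 C; CellTiter-Glo 30 min RT; luminescence; Hill-fit AC50. Positive control tetraoctylammonium bromide.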

[9] = Cell Viability - LYMP2-003 (AID 965);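 further: cells exposed to compounds for 24 h before reading; nearly all actives have a fitted effect of over 50% in size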
Outline: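 Acute cytotoxicity is scored as a concentration-dependent drop in intracellular ATP, measured by luciferase luminescence in human lymphoblastoid cells treated for 24 hours at 37 C. AC50 values derive from Hill-equation modelling.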

[10] = target: Pyruvate kinase PKM (Homo sapiens) (UniProt P14618); assay: qHTS Assay for Activators of Human Muscle Pyruvate Kinase (AID 954; active means well fitted curve in the direction sought with a large enough effect, not every such curve was filed as active)
Chain of Pyruvate kinase PKM (Homo sapiens) (P14618 whole entry, looked up): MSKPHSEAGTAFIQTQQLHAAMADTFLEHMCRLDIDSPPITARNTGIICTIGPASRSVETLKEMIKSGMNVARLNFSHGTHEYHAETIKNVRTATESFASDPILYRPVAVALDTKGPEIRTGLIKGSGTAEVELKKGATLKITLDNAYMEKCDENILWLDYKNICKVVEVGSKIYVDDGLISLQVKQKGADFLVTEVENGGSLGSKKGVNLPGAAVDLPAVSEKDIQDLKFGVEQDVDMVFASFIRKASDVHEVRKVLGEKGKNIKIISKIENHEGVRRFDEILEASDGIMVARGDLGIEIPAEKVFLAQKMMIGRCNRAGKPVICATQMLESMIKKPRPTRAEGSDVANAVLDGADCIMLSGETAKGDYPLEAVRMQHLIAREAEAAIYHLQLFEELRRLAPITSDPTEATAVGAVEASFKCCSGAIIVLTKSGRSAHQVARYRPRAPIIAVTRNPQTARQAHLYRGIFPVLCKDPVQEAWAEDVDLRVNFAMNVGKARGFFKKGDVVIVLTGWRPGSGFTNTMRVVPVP
Outline: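 A coupled luminescent readout tracked ATP made from ADP by purified PKM2. Final conditions included 0.1 nM enzyme, PEP and ADP at 0.5 and 0.1 mM, pH 7.2 imidazole buffer with BSA, and a one-hour room-temperature reaction.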

Measured: outcome

COC(C)=O
inactive: [1] | [2] | [3] | [4] | [5] | [6] | [7] | [8] | [9]

O=C(O)CC(O)(CC(=O)O)C(=O)O
inactive: [1] | [2] | [3] | [4] | [5] | [6] | [7] | [8] | [9]

CN(C)Cc1ccccc1
inactive: [1] | [2] | [3] | [4] | [5] | [6] | [7] | [8] | [9]

C=Cc1ccccc1
inactive: [1] | [2] | [3] | [4] | [5] | [6] | [7] | [8] | [9]

NCCCC(=O)O
inactive: [10]

CCCCCCCCCC(=O)O
inactive: [1] | [2] | [3] | [4] | [5] | [6] | [7] | [8] | [9]

Cc1ccc(OC[C@H](O)[C@H](C)NC(C)C)c2c1CCC2
inactive: [10]

CN[C@H]1CC[C@@H](c2ccc(Cl)c(Cl)c2)c2ccccc21
inactive: [10]
